Only some compounds are listed: those with a hit (about 3.1% of all), similar ones and a draw of the others.
HIF-2a inh = HIF-2a inhibition; inhibition, % at 18.8 µM; 0.72% of 360,000 active; 786-0 RCC cells HIF-2a reporter, luciferase luminescence, overnight; AID 624352;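 active means inhibition of the luminescence signal of 40% or more relative to plate controls, in a single-dose primary screen at 18.75 µM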
TRAIL sens C8 = caspase-8 TRAIL sensitization; NB7+C8 cells + TRAIL, ATPlite viability luminescence; inhibition (viability loss, TRAIL sensitization), % at 10 µM; 1% of 360,000 active;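 active means compounds causing at least 50% loss of cell viability in the single-dose screen, relative to plate controls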
CF NFkB block = cystic fibrosis NF-kB activation inhibition; KKLEB NF-kB-GFP reporter, PAF-induced, GFP fluorescence overnight; inhibition, % at 5 µM; 0.86% of 360,000 active; AID 588850;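 active means at least 50% inhibition at 5 µM, scaled per plate between neutral and stimulator controls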;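 further: PAF is a Pseudomonas aeruginosa culture filtrate used as stimulus; plate controls were PAF-stimulated DMSO wells for no effect and unstimulated DMSO wells for full effect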
Peg3 prom inh = Peg3 promoter activity inhibition | inhibition, % at 20 µM | HeLa PEG-Prom luciferase reporter, luminescence, overnight | 1.7% of 360,000 active;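 active means inhibition of at least 50% at 20 µM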
KKLEB cytotox = CF airway cell cytotoxicity counter-screen. KKLEB CF airway cells viability, ATPlite luminescence, overnight; active compounds read low; cells stimulated with P. aeruginosa culture filtrate. activity change (cytotoxicity), % at 5 µM. 0.36% of 360,000 active. AID 602141;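 active means corrected activity change at or below -50% at 5 µM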
PPC-1+TRAIL kill = PPC-1 cancer cell killing with TRAIL present | PPC-1 cells + TRAIL, ATPLite viability luminescence | cell killing (% activity), % at 4 µM or 5 µM | 0.41% of 220,000 active;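 active means cell killing above 50% in the first pass at 4 µM, then a duplicate retest at 5 µM averaging 50% or more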;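 further: plate controls were cells with TRAIL plus DMSO for no effect and medium-only wells lacking cells for full effect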
The depositor's hits bear a star.

For CC(=O)Nc1nc(-c2ccc([N+](=O)[O-])cc2)cs1 the results were HIF-2a inh -62, TRAIL sens C8 2, CF NFkB block -32, Peg3 prom inh -38, KKLEB cytotox 22 and PPC-1+TRAIL kill 16.
For CC(=O)N1CCN(c2ccc(Nc3ncnc4c3oc3ccccc34)cc2)CC1 the results were HIF-2a inh -162, TRAIL sens C8 15, CF NFkB block -19, Peg3 prom inh -89, KKLEB cytotox 3 and PPC-1+TRAIL kill 23.
For COc1ccccc1NC(=O)c1ccc(-c2ccccc2F)o1 the results were HIF-2a inh -357, TRAIL sens C8 0, CF NFkB block -16, Peg3 prom inh -190, KKLEB cytotox 10 and PPC-1+TRAIL kill 25.
`O=c1[nH]c(/C=C/c2ccc(Br)cc2)nc2ccccc12` gave HIF-2a inh -364, TRAIL sens C8 78*, CF NFkB block -2, Peg3 prom inh -267 and KKLEB cytotox -25.
For CC(=O)c1ccccc1OCC(O)CN1CCN(CCN2C(=O)c3cccc4cccc(c34)C2=O)CC1 (stereo not drawn) the results were HIF-2a inh -7, TRAIL sens C8 60*, CF NFkB block -23, Peg3 prom inh 17, KKLEB cytotox -18 and PPC-1+TRAIL kill 27.
CCOC(=O)c1cnc2ccc(Cl)cc2c1NCCN(C)C was read as HIF-2a inh 3, TRAIL sens C8 2, CF NFkB block -12, Peg3 prom inh 59*, KKLEB cytotox 10 and PPC-1+TRAIL kill -27.
Screening Cc1nn(-c2ccccc2)c(N2CCCC2)c1/C=N/NC(=O)c1cc(-c2cccs2)nc2ccccc12 returned HIF-2a inh 21, TRAIL sens C8 5, CF NFkB block 22, Peg3 prom inh 36, KKLEB cytotox -14 and PPC-1+TRAIL kill 26.
Screening CCCCCOc1ccc(/C(C)=N/NC2=NCCN2)cc1 returned HIF-2a inh -3, TRAIL sens C8 18, CF NFkB block -5, Peg3 prom inh 40 and KKLEB cytotox -10.
Screening CC(=O)Nc1ccc(CCCCc2ccc(NC(C)=O)cc2)cc1 returned HIF-2a inh -15, TRAIL sens C8 -17, CF NFkB block -51, Peg3 prom inh -35 and KKLEB cytotox 29.
`COC(=O)Cc1coc2cc(OC)ccc12` gave HIF-2a inh 10, TRAIL sens C8 -4, CF NFkB block -13, Peg3 prom inh 0 and KKLEB cytotox -18.
`COc1ccc2nc3n(c(=O)c2c1)-c1cc2ccccc2cc1C(=O)NC3Cc1ccccc1` (stereo not drawn) gave HIF-2a inh 1, TRAIL sens C8 32, CF NFkB block 0, Peg3 prom inh 14 and KKLEB cytotox -8.
`Cc1ccc(C(=O)NNC(=O)c2ccc(-n3cncn3)c([N+](=O)[O-])c2)cc1` gave HIF-2a inh 4, TRAIL sens C8 8, CF NFkB block 4, Peg3 prom inh 14 and KKLEB cytotox 11.
N=c1n(Cc2ccccc2)c2ccccc2n1CC(O)COc1ccc(Cl)cc1Cl (stereo not drawn) was read as HIF-2a inh 7, TRAIL sens C8 19, CF NFkB block 16, Peg3 prom inh 104* and KKLEB cytotox -28.
Screening Cc1cc(C)c(-c2csc(NC(=O)/C=C/c3cccs3)n2)c(C)c1 returned HIF-2a inh -58, TRAIL sens C8 24, CF NFkB block 58*, Peg3 prom inh -13, KKLEB cytotox -62* and PPC-1+TRAIL kill 14.
`CNC(=O)C1Cc2ccccc2CN1S(=O)(=O)c1cccs1` (stereo not drawn) gave HIF-2a inh 2, TRAIL sens C8 -2, CF NFkB block -10, Peg3 prom inh 51*, KKLEB cytotox 3 and PPC-1+TRAIL kill -13.
Screening Cc1cc(NS(=O)(=O)c2ccc(NC(=O)c3ccc([N+](=O)[O-])cc3)cc2)nc(C)n1 returned HIF-2a inh -2, TRAIL sens C8 -5, CF NFkB block 10, Peg3 prom inh -6 and KKLEB cytotox -1.
For Oc1[nH]c2ccccc2c1C=Nc1ccc2c(c1)OCCO2 the results were HIF-2a inh -248, TRAIL sens C8 57*, CF NFkB block -18, Peg3 prom inh -126, KKLEB cytotox 0 and PPC-1+TRAIL kill 36.
`CCOC(=O)c1sc(NC(=O)c2ccccc2)cc1C` gave HIF-2a inh -301, TRAIL sens C8 50*, CF NFkB block -20, Peg3 prom inh -298, KKLEB cytotox -7 and PPC-1+TRAIL kill 40.
For CCCCCCC[C@@H](C/C=C/CCC(=O)N(C)C/C(=C/Cl)C/C(=C\C(=O)N1CC(OC)=CC1=O)OC)OC the results were HIF-2a inh 9, TRAIL sens C8 17, CF NFkB block 54*, Peg3 prom inh 41 and KKLEB cytotox -61*.
`CCC(C)Sc1ccc(-c2nc3ccc(C)cn3c2NCc2ccccc2)cc1OC` (stereo not drawn) gave HIF-2a inh -200, TRAIL sens C8 22, CF NFkB block 30, Peg3 prom inh 88* and KKLEB cytotox -26.
`C/C(=N\Nc1nnc(-c2ccccc2)c(-c2ccccc2)n1)c1cccc([N+](=O)[O-])c1` gave HIF-2a inh 10, TRAIL sens C8 9, CF NFkB block 34, Peg3 prom inh 19 and KKLEB cytotox -51*.
For Cc1ccc(C)c(C(=O)CN2C(=O)c3ccccc3C2=O)c1 the results were HIF-2a inh -13, TRAIL sens C8 26, CF NFkB block 7, Peg3 prom inh 11 and KKLEB cytotox -1.
Screening COC(=O)Cc1ccc(OC2(C)CCN(Cc3ccc(-c4ccccn4)cc3)C2)cc1 (stereo not drawn) returned HIF-2a inh -17, TRAIL sens C8 1, CF NFkB block -17, Peg3 prom inh -7 and KKLEB cytotox -4.
`FC(F)(F)c1ccc(-c2nc3ccccc3s2)cc1` gave HIF-2a inh -130, TRAIL sens C8 -14, CF NFkB block -16, Peg3 prom inh -160 and KKLEB cytotox 5.
O=C(NC1CC1)c1cccc2c1C(=O)c1ccc(N3CCC(Cc4ccccc4)CC3)cc1S2(=O)=O was read as HIF-2a inh 15, TRAIL sens C8 23, CF NFkB block -15, Peg3 prom inh 26 and KKLEB cytotox -8.
For Cc1cc(C(=O)CSc2nnc(N)s2)c(C)n1CCc1ccc(Cl)cc1 the results were HIF-2a inh -91, TRAIL sens C8 10, CF NFkB block 0, Peg3 prom inh -24, KKLEB cytotox 7 and PPC-1+TRAIL kill 19.
For CC(C)(C)NC(=O)CSc1nc(-c2ccccc2)c(-c2ccccc2)[nH]1 the results were HIF-2a inh -1, TRAIL sens C8 23, CF NFkB block 23, Peg3 prom inh 33, KKLEB cytotox -10 and PPC-1+TRAIL kill 10.
For O=c1[nH]c(/C=C/c2ccccc2F)nc2ccccc12 the results were HIF-2a inh -268, TRAIL sens C8 79*, CF NFkB block 3, Peg3 prom inh -64 and KKLEB cytotox -19.

From PubChem BioAssay
